ChEMBL document CHEMBL3433997, “St. Jude Leishmania screening dataset” (2016)

Experiments:
Format in all cases: functional
[1] = target: Solute carrier family 2, facilitated glucose transporter member 1 (Homo sapiens) (UniProt P11166); assay: ST_JUDE_LEISH: Cytotoxicity at 2uM final concentration against transgenic Leishmania Mexicana promastigotes LmGLUT1 that are glucose transport deficient and complemented with the human glucose transporter GLUT1. Activity is measured by DNA content using SYBR green in vitro
Sequence of Solute carrier family 2, facilitated glucose transporter member 1 (Homo sapiens) (P11166 whole entry): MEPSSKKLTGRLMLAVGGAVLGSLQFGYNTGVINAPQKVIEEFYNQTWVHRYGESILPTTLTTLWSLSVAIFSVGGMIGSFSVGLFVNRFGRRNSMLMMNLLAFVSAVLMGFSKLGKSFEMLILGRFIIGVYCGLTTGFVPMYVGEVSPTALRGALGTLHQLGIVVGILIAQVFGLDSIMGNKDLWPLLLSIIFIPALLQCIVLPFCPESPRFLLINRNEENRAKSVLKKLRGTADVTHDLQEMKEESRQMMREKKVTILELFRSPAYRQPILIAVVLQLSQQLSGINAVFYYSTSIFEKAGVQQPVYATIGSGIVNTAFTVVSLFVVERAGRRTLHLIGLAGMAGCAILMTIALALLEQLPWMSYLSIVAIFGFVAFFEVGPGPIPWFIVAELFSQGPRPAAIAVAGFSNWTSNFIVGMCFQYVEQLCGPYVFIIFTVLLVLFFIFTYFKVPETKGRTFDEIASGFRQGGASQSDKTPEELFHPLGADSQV

[2] = target: Hexose transporter 1 (Plasmodium falciparum) (UniProt O97467); assay: ST_JUDE_LEISH: Cytotoxicity at 2uM final concentration against transgenic Leishmania Mexicana promastigotes LmPfHT that are glucose transport deficient and complemented with the Plasmodium falciparum hexose transporter. Activity is measured by DNA content using SYBR green in vitro
[3] = target: Glucose transporter (Leishmania mexicana) (UniProt O61059); assay: ST_JUDE_LEISH: Cytotoxicity at 2uM final concentration against transgenic Leishmania Mexicana promastigotes LmGT2 that are glucose transport deficient and complemented with the L. Mexicana glucose transporter 2. Activity is measured by DNA content using SYBR green in vitro

Row | Compound | inhibition [1] [%] | inhibition [2] [%] | inhibition [3] [%]
1 | Cc1cc(NCCc2ccccc2)nc(N/C(=N/CC(=O)OC(C)(C)C)Nc2ccc(C(F)(F)F)cc2)n1 | 4.08 | 0.44 | 2.34
2 | CCC1(C)CC(CCNCc2ccccc2O)(c2ccccc2OC)CCO1 (stereo unspecified) | 0.62 | -0.31 | 0.88
3 | FC(F)(F)c1cccc(Nc2nc3ccccc3nc2Nc2cccc(C(F)(F)F)c2)c1 | -0.24 | 0.5 | 0.85
4 | COCCNCc1cccc(-c2ccc3c(Nc4ccc(F)cc4Cl)ccnc3c2)c1 | -1.97 | 2.48 | 0.78
5 | COc1ccc(-c2ccc(NC(=O)c3ccc(C#N)cc3)c(F)c2)cc1CN(C)CCN(C)C | 0.85 | -0.56 | 0.45
6 | O=C(NC1CCN(c2ccnc3cc(Cl)ccc23)C1)c1cccc(F)c1 (stereo unspecified) | 0.95 | 1.46 | 1.42
7 | COc1ccc(NS(=O)(=O)c2cc(NC(=O)Cn3ccccc3=O)ccc2N2CCCCC2)cc1 | 2.57 | 3.46 | -7.28
8 | CCC1CN2CCc3c([nH]c4ccccc34)C2CC1CC1=NCCc2c1[nH]c1ccccc21 (stereo unspecified) | 1.78 | 3.33 | 2.74
9 | COc1ccc(NC(=O)c2ccc(-c3ccc(-c4cccnc4)cc3)c(C)c2)cc1OCCN(C)C | 1.47 | 1.09 | 0.84
10 | COc1cccc(Nc2nc(C)cc(Nc3cccc(C#N)c3)n2)c1 | 17.5 | 19.2 | 4.27
11 | Cc1nc(Nc2ccc(F)cc2)nc(N2CCc3ccccc3[C@@H]2C)c1C | 3.94 | 5.21 | 1.46
12 | Cn1nc(C(F)(F)F)c(-c2ccc(Br)cc2)c1NC(=O)Cc1ccccc1F | -1.83 | 3.22 | -2.17
13 | C=CC[C@H](C[C@H](O)[C@H](Cc1ccccc1)NC(=O)c1ccc(-c2cccnn2)cc1)C(=O)NC1CCCCC1 | -1.55 | -0.85 | -1.31
14 | CC(c1cccc(S(=O)(=O)NCc2cccc(C(F)(F)F)c2)c1)N1CCC(N2CCCCC2)CC1 (stereo unspecified) | 6.15 | 7.23 | 7.91
15 | CCNc1cc(C(=O)N[C@@H](Cc2ccccc2)[C@H](O)CNCCC(C)(C)C)c(F)c(N2CCCCS2(=O)=O)c1 | 6.09 | -0.44 | 0.33
16 | COc1ccc2nccc(N3CCC(CCNCc4ccc5c(n4)NC(=O)CS5)CC3)c2n1 | 4.06 | 4.8 | 7.97
17 | CC(C)c1cc2c(ccc3nc(N)nc(N)c32)[nH]1 | 9.81 | 31 | 8.49
18 | O=c1cc(NCCCNCc2cccc(Oc3ccccc3)c2)[nH]c2ccccc12 | 4.28 | 2.68 | 3.25
19 | CCc1cn(C)c2c(N3CCCC3=O)cc(C(=O)N[C@@H](Cc3ccccc3)[C@H](O)CNCc3cccc(OC)c3)cc12 | 2.48 | 2.2 | 2.88
20 | O=C(Nc1cccc(Cl)c1)c1cnc(N2CCN(c3ccncc3)CC2)c(Cl)c1 | 23.4 | 42 | 12.7
21 | CN1CCN(CC(=O)Nc2cccc(-c3ccc(-c4nc5cc(C(F)(F)F)ccc5[nH]4)cc3)c2)CC1 | 0.96 | 0.81 | 1.35
22 | COc1ccc(N2C(=O)c3c(c4ccccc4n3C)C2c2ccccc2O)cc1 (stereo unspecified) | 6.27 | 4.4 | 5.53
23 | O=C(C=Cc1ccc(Cl)c(Cl)c1)NCCCCCN1CCCC(CCCNC(=O)c2ccc3c(c2)OCO3)C1 (stereo unspecified) | 2.29 | 0.94 | -0.94
24 | O=C(/C=C/c1ccc(C(F)(F)F)cc1)NCCCCCN1CCN(C(=O)Nc2ccc(Cl)c(Cl)c2)CC1 | 0.91 | 2.31 | -0.42

Row | Compound | inhibition [1] [%] | inhibition [2] [%] | inhibition [3] [%]
25 | CN(C)Cc1ccc(-c2cccc(NC(=O)c3cccc(Cl)c3)c2)cc1 | 2.44 | 1.66 | 1.39
26 | CC(=O)Nc1ccc(C(=O)NC2CCN(c3ccnc4cc(Cl)ccc34)CC2)cc1 | 0.22 | 1.09 | 1.09
27 | O=C(Nc1ccc(N2CCC(Nc3ccccn3)CC2)cc1)c1cnc(Cl)c(Cl)c1 | 18 | 10.4 | 4.85
28 | CN(CCc1ccccc1)c1ncc(-c2ccccc2CNCc2ccccc2O)cn1 | 0.08 | -1.17 | 2.23
29 | Cc1cc(C(=O)Nc2ccc3c(ccn3C3CCCN(Cc4ccc(C(F)(F)F)cc4F)CC3)c2)no1 (stereo unspecified) | -0.37 | 0.5 | -0.5
30 | O=C(CNCC1CCCCC1)Nc1cc(C(F)(F)F)ccc1Cl | 1.93 | 0.51 | 1.07
31 | Cc1cc(N[C@@H](Cc2ccccc2)C(=O)Nc2ccccc2)nc(NCCc2ccc(F)cc2)n1 | 3.66 | 3.68 | 1.86
32 | O=C(Nc1ccc2c(c1)CCC2)N[C@H]1CCN(CCCCCNC(=O)C2CC2c2ccc(Cl)c(Cl)c2)C1 (stereo partly specified) | -0.7 | 0.43 | -0.01
33 | CCCN1CCN(CCNC(=O)c2cccc(Nc3nccc(Nc4ccc(Oc5ccccc5)cc4)n3)c2)CC1 | 0.38 | 0.74 | 1.04
34 | O=c1cc(NCCCNCc2cc(C(F)(F)F)ccc2F)[nH]c2ccccc12 | 0.7 | 0.86 | 3.1
35 | N#Cc1ccc2c(c1)CCN(CCC1CCC(NC(=O)c3ccc(-c4ccccn4)s3)CC1)CC2 (stereo unspecified) | 13.3 | 9.45 | 9.9
36 | COc1ccc(-n2nc(C(=O)NCc3ccccc3OC)c3ccccc3c2=O)cc1 | 8.08 | 6.04 | 2.98
37 | CC(=O)Nc1ccc(OCCN(Cc2ccccc2C(F)(F)F)c2ccc(C#N)c(C(F)(F)F)c2)c(Cl)c1 | 2.42 | 2.13 | 2.83
38 | CCCNC(=O)c1cncc(-c2ccc(CNC(CC)c3ccccc3)cc2)c1 (stereo unspecified) | -0.02 | 0.28 | -0.14
39 | OC(CNCCCc1ccccc1)c1cc(OCc2ccccc2)cc(OCc2ccccc2)c1 (stereo unspecified) | 6.81 | 2.05 | 1.79
40 | CC(C)CNCc1ccc(-c2cccc(-c3nc4ccccc4[nH]3)c2)cc1 | 1.31 | 9.2 | 0.1
41 | Cc1nc(O)c2c(ccc3ccc(CNc4ccc(C(=O)N[C@@H](CCC(=O)O)C(=O)O)cc4)cc32)n1 | 0.64 | 2.36 | 1.05
42 | CN1CCCC1CCNc1ncc2c(-c3ccc(NC(=O)Nc4cc(C(F)(F)F)ccc4F)cc3)nn(C)c2n1 (stereo unspecified) | 3.33 | 1.92 | 3.95
43 | Fc1ccc(-c2csc3ncnc(Cl)c23)cc1 | -0.36 | -0.72 | -2.14
44 | Cc1cccc(Nc2nc3nonc3nc2Nc2cccc(Cl)c2Cl)c1C | 9.75 | 7.64 | 7.5
45 | CCC1CCc2cc(N)cc(-c3nc4c(c(C)nn4CC)c(=O)[nH]3)c2O1 (stereo unspecified) | 5.2 | 4.15 | 3.42
46 | Nc1c(C(=O)NCCCCN2CCN(c3nsc4ccccc34)CC2)sc2ccccc12 | 5.13 | 4.14 | 2.39
47 | COc1ccc2nccc([C@@H](O)CN3CCC(NC(=O)/C=C/c4cc(F)cc(Br)c4)CC3)c2c1 | 6.91 | 4.62 | -0.22
